# Experimental data reported in PubChem BioAssay (Tox21).
# Inconclusive results are not listed. A call without a number means that no potency is given here. The source made the active and inactive calls. Calls follow the shape of the dose curve; as a rule, active = well fitted inhibition curve with a large enough effect in the repeat runs; inconclusive = weak or mixed curves, or effect the other way; inactive = no such curve, though single readings can be large or run the other way.
# Target: Nuclear receptor ROR-gamma (Homo sapiens) (UniProt P51449)
# Test: qHTS assay to identify small molecule antagonists of the retinoid-related orphan receptor gamma (ROR-gamma) signaling pathway (AID 1159521; also: top concentration of the series differs between compounds; nearly all actives have a fitted effect of over 50% in size)
# Conditions: Tet-on RORgamma CHO cells, RORE-luciferase, 16 h; series mostly up to 92.4 µM
# Text: U.S. Tox21 Program National Center for Advancing Translational Sciences [NCATS] NIH Chemical Genomics Center [NCGC] U.S. Environmental Protection Agency [EPA] National Institutes of Environmental Health Sciences [NIEHS] National Toxicology Program [NTP] U.S. Food and Drug Administration [FDA] Tox21 Assay Overview: Nuclear steroid hormone receptors are involved in many biological processes including inflammatory responses, cell proliferation, and apoptosis. Environmental factors or compounds disrupting these nuclear receptor pathways and gene expression may promote susceptibility to immunotoxicants and autoimmune diseases. One important group of these expression factors are the retinoid-related orphan receptors. To assess compounds that may interfere with the retinoid-related orphan receptor gamma (ROR-gamma) transcription factor, a cell-based luciferase assay was used. The CHO cell-based assay utilizes a TET-inducible ROR expression factor and ROR response element-LUC reporter gene. Reporter gene activity was induced using Doxycycline Hyclate and measured after 16 hr incubation. Tet-on ROR gamma CHO cells were used to screen against the Tox21 10K compound library for ROR gamma antagonists by quantification of decreased reporter gene activity in terms of decreased luminescence.
# Tox21 Assay Protocol Summary: Tet-on ROR gamma CHO cells were dispensed at 1,000 cells in 4 uL of culture medium per well into white wall/solid bottom 1536-well plates using a Multidrop Combi (Thermo Scientific, Waltham, MA) dispenser. Following incubation at 37 C and 5% CO2 for 4 hr, 23 nL of compounds dissolved in DMSO, positive controls or DMSO only were transferred by a Pintool station (Kalypsys, San Diego, CA) and after 2 hr incubation at 37 C, one ul of 1 uM (final concentration) of Doxycycline Hyclate was added to all the wells by using a Flying Reagent Dispenser (FRD) (Aurora Discovery, San Diego, CA). After 16 hr incubation at 37 C and 5% CO2, 5 uL of ONE-Glo reagent (Promega Corporation, Madison, WI) was added to each assay plate using FRD. After 30 min incubation at room temperature, luminescence was quantified on a ViewLux plate reader (Perkin Elmer, Waltham, MA).
Structure (SMILES),Potency,"activity change, negative = inhibition"
CC(=O)Nc1ccn(C2COC(COC(=O)c3ccccc3)O2)c(=O)n1 (stereo not given),inactive,
C[C@H](N)C(=O)N[C@@H](C)C(=O)NC1[C@H]2CN(c3nc4c(cc3F)c(=O)c(C(=O)O)cn4-c3ccc(F)cc3F)C[C@@H]12 (stereo not given in full),inactive,
Nc1nc(Cl)nc2c1ncn2[C@H]1C[C@H](O)[C@@H](CO)O1,inactive,
CC(=O)c1ccc(Cl)c(Cl)c1Cl,inactive,
[O-][n+]1ccc(Cl)cc1,inactive,
CCC(CC)C(=O)O,inactive,
O=C(O)c1cc(C(=O)O)cc([N+](=O)[O-])c1,inactive,
CCc1c(C)[nH]c2c1C(=O)C(CN1CCOCC1)CC2 (stereo not given),inactive,
CC(=O)Oc1cccc2c1C(=O)c1c(OC(C)=O)cc(C(=O)O)cc1C2=O,inactive,
Nc1ccc(F)cc1F,inactive,
Nc1ccccc1Nc1ccccc1,inactive,
O=C1c2ccccc2C(=O)C1c1ccc2cc(S(=O)(=O)O)cc(S(=O)(=O)O)c2n1,inactive,
O=C(O)c1ccccc1-n1cc(C(=O)O)c(=O)c2cc(Nc3c(F)cc(F)cc3Cl)c(Cl)cc21,inactive,
COc1cc(C)c(Cc2cnc(N)nc2N)cc1OC,inactive,
Clc1cccc(C(c2ccc3nc[nH]c3c2)n2ccnc2)c1 (stereo not given),inactive,
O=c1[nH]nc(-c2ccc([N+](=O)[O-])o2)o1,inactive,
C=CC(=O)OCCCCCCCCCC,inactive,
C[C@H]1C[C@H]2[C@@H]3CCC4=CC(=O)C=C[C@]4(C)[C@@]3(F)[C@@H](O)C[C@]2(C)[C@@]1(O)C(=O)COP(=O)(O)O,inactive,
COc1ccc(C(=O)c2ccc(C)cc2)c(O)c1,inactive,
CC1(C)C(=O)NC(=O)N1CO,inactive,

Structure (SMILES),Potency,"activity change, negative = inhibition"
Oc1ccc(Oc2ccccc2)cc1,inactive,
C=CC(C)(O)CC/C=C(/C)CCC=C(C)C (stereo not given),inactive,
CCCCCO,inactive,
CCCCCCCCCCCCCCCCCCCl,,0.775% [at 8.39 µM] (inactive)
Cc1c(Cl)cccc1[N+](=O)[O-],inactive,
C[C@@H](O)[C@H]1C(=O)N2C(C(=O)O)=C(S[C@@H]3CN[C@H](CNS(N)(=O)=O)C3)[C@H](C)[C@H]12,inactive,
O=C(c1ccc(Cl)cc1)c1ccc(Cl)cc1,inactive,
CCCC1CCOC(C)S1 (stereo not given),inactive,
O=C(O)c1cccc(C(=O)O)c1C(=O)O,inactive,
CC(C)(Cc1c[nH]c2ccccc12)NCC(O)COc1ccccc1C#N (stereo not given),inactive,
CCC(C(=O)O)c1ccc(N2Cc3ccccc3C2=O)cc1 (stereo not given),inactive,
O=C(OCCCCCOC(=O)c1ccccc1)c1ccccc1,inactive,
O=C(C1CCCCC1)N1CC(=O)N2CCCc3ccccc3C2C1 (stereo not given),inactive,
O=[N+]([O-])c1ccc(Cl)cc1Cl,inactive,
CCCCCCCCCCCCN1CCOCC1,inactive,
CCOC(OCC)OCC,inactive,
Sc1nc(S)nc(S)n1,inactive,
CC(Cc1ccccc1)(NC(=O)CN)c1ccccc1 (stereo not given),inactive,
CCCC(=O)OCc1ccccc1,inactive,
Oc1ccc(CCNCCCCCCNCCc2ccccc2)cc1O,inactive,
